# What was measured:
# Assay in all cases: SPOT peptide array binding signal intensity (averaged, normalized) (arbitrary units (background-subtracted, floor 0; scale differs between SH3 domains)); higher = stronger binding of the SH3 domain to the peptide
# [1] = target: AgAbp1
# Outline: (§1)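 GST-fused SH3 domains, from four yeast species, were produced in E. coli BL21(DE3) and captured on glutathione Sepharose. Membranes of cellulose carrying synthetic 15-mer peptides, in which cysteines had been replaced by serines, were exposed to each domain at 10 μg/ml overnight at 4°C in TBS-based blocking buffer. After anti-GST antibody, an HRP anti-mouse secondary and luminol, spots were imaged and quantified using Genespotter. Binding signal is normalized and background-subtracted spot intensity, averaged over replicates, in arbitrary units that differ between domains.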
# [2] = target: AgBbc1
# Outline: as §1
# [3] = target: AgBem1-D1
# Outline: as §1
# [4] = target: AgBzz1-D1
# Outline: as §1
# [5] = target: AgBzz1-D2
# Outline: as §1
# [6] = target: AgCyk3
# Outline: as §1
# [7] = target: AgFus1
# Outline: as §1
# [8] = target: AgHof1
# Outline: as §1
# [9] = target: AgHse1
# Outline: as §1
# [10] = target: AgLsb1
# Outline: as §1
# [11] = target: AgLsb4
# Outline: as §1
# [12] = target: AgMyo5
# Outline: as §1
# [13] = target: AgNbp2
# Outline: as §1
# [14] = target: AgRvs167
# Outline: as §1
# [15] = target: AgSho1
# Outline: as §1
# [16] = target: AgSla1-D1-D2
# Outline: as §1
# [17] = target: AgSla1-D3
# Outline: as §1
# [18] = target: CaAbp1-D1
# Outline: as §1
# [19] = target: CaAbp1-D2
# Outline: as §1
# [20] = target: CaBbc1
# Outline: as §1
# [21] = target: CaBem1-D1
# Outline: as §1
# [22] = target: CaBzz1-D1
# Outline: as §1
# [23] = target: CaBzz1-D2
# Outline: as §1
# [24] = target: CaCyk3
# Outline: as §1
# [25] = target: CaFus1
# Outline: as §1
# [26] = target: CaHof1
# Outline: as §1
# [27] = target: CaHse1
# Outline: as §1
# [28] = target: CaLsb1
# Outline: as §1
# [29] = target: CaLsb4
# Outline: as §1
# [30] = target: CaMyo5
# Outline: as §1
# [31] = target: CaNbp2
# Outline: as §1
# [32] = target: CaRvs167
# Outline: as §1
# [33] = target: CaRvs167-3
# Outline: as §1
# [34] = target: CaSho1
# Outline: as §1
# [35] = target: CaSla1-D1-D2
# Outline: as §1
# [36] = target: CaSla1-D3
# Outline: as §1
# [37] = target: ScAbp1
# Outline: as §1
# [38] = target: ScBbc1
# Outline: as §1
# [39] = target: ScBem1-D1
# Outline: as §1
# [40] = target: ScBzz1-D1
# Outline: as §1
# [41] = target: ScBzz1-D2
# Outline: as §1
# [42] = target: ScCyk3
# Outline: as §1
# [43] = target: ScFus1
# Outline: as §1
# [44] = target: ScHof1
# Outline: as §1
# [45] = target: ScHse1
# Outline: as §1
# [46] = target: ScLsb1
# Outline: as §1
# [47] = target: ScLsb2
# Outline: as §1
# [48] = target: ScLsb3
# Outline: as §1
# [49] = target: ScLsb4
# Outline: as §1
# [50] = target: ScMyo3
# Outline: as §1
# [51] = target: ScMyo5
# Outline: as §1
# [52] = target: ScNbp2
# Outline: as §1
# [53] = target: ScPex13
# Outline: as §1
# [54] = target: ScRvs167
# Outline: as §1
# [55] = target: ScSho1
# Outline: as §1
# [56] = target: ScSla1-D1-D2
# Outline: as §1
# [57] = target: ScSla1-D3
# Outline: as §1
# [58] = target: SpAbp1-D1
# Outline: as §1
# [59] = target: SpBbc1
# Outline: as §1
# [60] = target: SpBzz1-D1
# Outline: as §1
# [61] = target: SpBzz1-D2
# Outline: as §1
# [62] = target: SpCyk3
# Outline: as §1
# [63] = target: SpHof1
# Outline: as §1
# [64] = target: SpHof1-2
# Outline: as §1
# [65] = target: SpHof1-3
# Outline: as §1
# [66] = target: SpHse1
# Outline: as §1
# [67] = target: SpLsb1
# Outline: as §1
# [68] = target: SpLsb4
# Outline: as §1
# [69] = target: SpMyo1
# Outline: as §1
# [70] = target: SpNbp2
# Outline: as §1
# [71] = target: SpPex13
# Outline: as §1
# [72] = target: SpRvs167
# Outline: as §1
# [73] = target: SpSla1-D1-D2
# Outline: as §1
# [74] = target: SpSla1-D3
# Outline: as §1
binder,measurement,setting,value
GERSRPLVISILSSA,SPOT peptide array binding signal intensity,[1],≤ 0
same,SPOT peptide array binding signal intensity,[2],14.8
same,SPOT peptide array binding signal intensity,[3],73
same,SPOT peptide array binding signal intensity,[4],90
same,SPOT peptide array binding signal intensity,[5],106
same,SPOT peptide array binding signal intensity,[6],14
same,SPOT peptide array binding signal intensity,[7],1940
same,SPOT peptide array binding signal intensity,[8],14.8
same,SPOT peptide array binding signal intensity,[9],106
same,SPOT peptide array binding signal intensity,[10],≤ 0
same,SPOT peptide array binding signal intensity,[11],262
same,SPOT peptide array binding signal intensity,[12],≤ 0
same,SPOT peptide array binding signal intensity,[13],25
same,SPOT peptide array binding signal intensity,[14],3.67
same,SPOT peptide array binding signal intensity,[15],120
same,SPOT peptide array binding signal intensity,[16],11
same,SPOT peptide array binding signal intensity,[17],5
same,SPOT peptide array binding signal intensity,[18],43
same,SPOT peptide array binding signal intensity,[19],2
same,SPOT peptide array binding signal intensity,[20],55.2
same,SPOT peptide array binding signal intensity,[21],28.5
same,SPOT peptide array binding signal intensity,[22],268
same,SPOT peptide array binding signal intensity,[23],175
same,SPOT peptide array binding signal intensity,[24],37
same,SPOT peptide array binding signal intensity,[25],3880
same,SPOT peptide array binding signal intensity,[26],≤ 0
same,SPOT peptide array binding signal intensity,[27],10.5
same,SPOT peptide array binding signal intensity,[28],0.5
same,SPOT peptide array binding signal intensity,[29],≤ 0
same,SPOT peptide array binding signal intensity,[30],24
same,SPOT peptide array binding signal intensity,[31],171
same,SPOT peptide array binding signal intensity,[32],45.8
same,SPOT peptide array binding signal intensity,[33],538
same,SPOT peptide array binding signal intensity,[34],497
same,SPOT peptide array binding signal intensity,[35],11
same,SPOT peptide array binding signal intensity,[36],170
same,SPOT peptide array binding signal intensity,[37],3
same,SPOT peptide array binding signal intensity,[38],4
same,SPOT peptide array binding signal intensity,[39],9
same,SPOT peptide array binding signal intensity,[40],97
same,SPOT peptide array binding signal intensity,[41],619
same,SPOT peptide array binding signal intensity,[42],121
same,SPOT peptide array binding signal intensity,[43],3300
same,SPOT peptide array binding signal intensity,[44],≤ 0
same,SPOT peptide array binding signal intensity,[45],500
same,SPOT peptide array binding signal intensity,[46],≤ 0
same,SPOT peptide array binding signal intensity,[47],≤ 0
same,SPOT peptide array binding signal intensity,[48],6.5
same,SPOT peptide array binding signal intensity,[49],7
same,SPOT peptide array binding signal intensity,[50],≤ 0
same,SPOT peptide array binding signal intensity,[51],1
same,SPOT peptide array binding signal intensity,[52],71.5
same,SPOT peptide array binding signal intensity,[53],19.8
same,SPOT peptide array binding signal intensity,[54],6
same,SPOT peptide array binding signal intensity,[55],910
same,SPOT peptide array binding signal intensity,[56],8
same,SPOT peptide array binding signal intensity,[57],22
same,SPOT peptide array binding signal intensity,[58],≤ 0
same,SPOT peptide array binding signal intensity,[59],18
same,SPOT peptide array binding signal intensity,[60],314
same,SPOT peptide array binding signal intensity,[61],0.75
same,SPOT peptide array binding signal intensity,[62],26.5
same,SPOT peptide array binding signal intensity,[63],146
same,SPOT peptide array binding signal intensity,[64],12.2
same,SPOT peptide array binding signal intensity,[65],113
same,SPOT peptide array binding signal intensity,[66],482
same,SPOT peptide array binding signal intensity,[67],≤ 0
same,SPOT peptide array binding signal intensity,[68],9
same,SPOT peptide array binding signal intensity,[69],6
same,SPOT peptide array binding signal intensity,[70],146
same,SPOT peptide array binding signal intensity,[71],28
same,SPOT peptide array binding signal intensity,[72],0.333
same,SPOT peptide array binding signal intensity,[73],≤ 0
same,SPOT peptide array binding signal intensity,[74],11

# From the supplement of paper PMC4466140
